Results published in PubChem BioAssay (NCI).
Compounds without any hit were thinned out: in the full panel of roughly 83,000, 20% have a hit.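 Negative percent growth values reflect cell death: -40 means 40% of the cells present at the start died, and -100 means all died.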 Activity calls are given as the source filed them. Rule for the calls: active = growth percent below 10; inactive = the rest.

Assays:
Assay in all cases: NCI-60 one-dose screen, 48 h (100 = growth as untreated, 0 = no growth, -100 = all killed)
Conditions in all cases: 10 µM unless noted
NCI-H23 lung = tested on: NCI-H23 lung
NCI-H226 lung = tested on: NCI-H226 lung
NCI-H322M lung = tested on: NCI-H322M lung
HOP-62 NSCLC = tested on: HOP-62 NSCLC
NCI-H460 lung = tested on: NCI-H460 lung
HOP-92 NSCLC = tested on: HOP-92 NSCLC
NCI-H522 lung = tested on: NCI-H522 lung
A549/ATCC NSCLC = tested on: A549/ATCC NSCLC
786-0 renal = tested on: 786-0 renal
COLO 205 colon = tested on: COLO 205 colon
DU-145 prostate = tested on: DU-145 prostate
K-562 leukemia = tested on: K-562 leukemia
MALME-3M melanoma = tested on: MALME-3M melanoma
MDA-MB-231 breast = tested on: MDA-MB-231 breast
RXF 393 renal = tested on: RXF 393 renal
SF-268 CNS = tested on: SF-268 CNS
SF-295 CNS = tested on: SF-295 CNS
SF-539 CNS = tested on: SF-539 CNS
M14 melanoma = tested on: M14 melanoma

Measured: growth

O=C1NCC(c2cc3ccccc3[nH]c2=O)Nc2ccccc21 (stereo not given)
inactive: NCI-H23 lung 97.4% | NCI-H226 lung 98.4% | NCI-H322M lung 100% | HOP-62 NSCLC 90.6% | NCI-H460 lung 105% | HOP-92 NSCLC 104% | NCI-H522 lung 88.6% | A549/ATCC NSCLC 92.4% | 786-0 renal 100% | COLO 205 colon 107% | DU-145 prostate 111% | K-562 leukemia 90.2% | MALME-3M melanoma 96.8% | MDA-MB-231 breast 97.9% | RXF 393 renal 90.7% | SF-268 CNS 99.9% | SF-295 CNS 106% | SF-539 CNS 96.5% | M14 melanoma 101%

CC/C=C\C/C=C\C[C@H]1C/C=C2/C(=O)C=C[C@H]2C/C=C\CCC(=O)O1
inactive: NCI-H322M lung 53.1% | A549/ATCC NSCLC 25.2% | DU-145 prostate 12.7% | MALME-3M melanoma 12.4% | SF-268 CNS 12.7% | SF-539 CNS 13%
active: NCI-H23 lung 7.93% | NCI-H226 lung -5.58% | HOP-62 NSCLC -23.6% | NCI-H460 lung -5.43% | HOP-92 NSCLC -10% | NCI-H522 lung -56% | 786-0 renal -6.65% | COLO 205 colon -32.4% | K-562 leukemia 1.48% | MDA-MB-231 breast 3.22% | RXF 393 renal -48% | SF-295 CNS 6.87% | M14 melanoma -3.62%

CCC(=O)Oc1ccc2c(c1)CC[C@@H]1[C@@H]2CC[C@]2(C)C[C@H](OC(=O)CC)C[C@@H]12
inactive: NCI-H23 lung 79.1% | NCI-H226 lung 99.9% | NCI-H322M lung 92.6% | HOP-62 NSCLC 64.1% | NCI-H460 lung 62.6% | HOP-92 NSCLC 62.8% | NCI-H522 lung 32.1% | A549/ATCC NSCLC 71.5% | 786-0 renal 67.9% | COLO 205 colon 118% | DU-145 prostate 79.2% | K-562 leukemia 29.4% | MALME-3M melanoma 80.1% | MDA-MB-231 breast 71.4% | RXF 393 renal 86.2% | SF-268 CNS 80.1% | SF-295 CNS 51.6% | SF-539 CNS 76.6% | M14 melanoma 50.5%

O=C1CCC/C=C\C[C@H]2C=CC(=O)/C2=C/C[C@H](C/C=C\CC(F)(F)F)O1
inactive: NCI-H322M lung 17.5% | MDA-MB-231 breast 17.7%
active: NCI-H23 lung -8.61% | NCI-H226 lung 8.07% | HOP-62 NSCLC -11.7% | NCI-H460 lung -30.5% | HOP-92 NSCLC -24.4% | NCI-H522 lung -50.8% | A549/ATCC NSCLC 1.72% | 786-0 renal -73.9% | COLO 205 colon -44.4% | DU-145 prostate -3.69% | K-562 leukemia 3.68% | MALME-3M melanoma -12% | RXF 393 renal -85.4% | SF-268 CNS -1.48% | SF-295 CNS -19.7% | SF-539 CNS -40.1% | M14 melanoma -15.2%

C=C1C(=O)O[C@H]2[C@H]1CC/C(Cn1cc(-c3ccsc3)nn1)=C\CC[C@@]1(C)O[C@@H]21
inactive: NCI-H322M lung 72.7% | HOP-62 NSCLC 28.4% | NCI-H460 lung 41% | A549/ATCC NSCLC 13.8% | SF-295 CNS 53.9%
active: NCI-H23 lung -14.9% | NCI-H226 lung 7.54% | HOP-92 NSCLC -72.9% | NCI-H522 lung -67.8% | 786-0 renal -86.7% | COLO 205 colon -61% | DU-145 prostate -83.5% | K-562 leukemia -16.2% | MALME-3M melanoma -66.4% | MDA-MB-231 breast -58% | RXF 393 renal -56.7% | SF-268 CNS -25.8% | SF-539 CNS -72.1% | M14 melanoma -56.7%

CC(Cc1nnc(SCC(=O)Nc2ccc(I)cc2)n1N)c1ccccc1 (stereo not given)
inactive: NCI-H23 lung 99.8% | NCI-H226 lung 87.2% | NCI-H322M lung 95.7% | HOP-62 NSCLC 71% | NCI-H460 lung 96.1% | HOP-92 NSCLC 76.7% | NCI-H522 lung 82.8% | A549/ATCC NSCLC 100% | 786-0 renal 72% | COLO 205 colon 93.9% | DU-145 prostate 94.5% | K-562 leukemia 87.1% | MALME-3M melanoma 108% | MDA-MB-231 breast 81.8% | RXF 393 renal 53.7% | SF-268 CNS 102% | SF-295 CNS 127% | SF-539 CNS 94.3% | M14 melanoma 95.3%

CC(=O)Oc1cccc(OC(C)=O)c1OC(C)=O
inactive: NCI-H23 lung 111% | NCI-H226 lung 97.8% | NCI-H322M lung 99.7% | HOP-62 NSCLC 92.1% | NCI-H460 lung 110% | HOP-92 NSCLC 106% | NCI-H522 lung 75.2% | A549/ATCC NSCLC 72.6% | 786-0 renal 97.7% | COLO 205 colon 107% | DU-145 prostate 108% | K-562 leukemia 100% | MALME-3M melanoma 97.6% | MDA-MB-231 breast 98.9% | RXF 393 renal 99.5% | SF-268 CNS 105% | SF-295 CNS 99.2% | SF-539 CNS 99.5% | M14 melanoma 95.3%

Cc1cc(NC(=O)COC(=O)c2sc3cc(F)ccc3c2Cl)no1
inactive: NCI-H23 lung 108% | NCI-H226 lung 101% | NCI-H322M lung 112% | HOP-62 NSCLC 96.2% | NCI-H460 lung 116% | HOP-92 NSCLC 91.8% | NCI-H522 lung 99.3% | A549/ATCC NSCLC 103% | 786-0 renal 101% | COLO 205 colon 104% | DU-145 prostate 116% | K-562 leukemia 111% | MALME-3M melanoma 100% | MDA-MB-231 breast 98.6% | RXF 393 renal 32.6% | SF-268 CNS 120% | SF-295 CNS 112% | SF-539 CNS 105% | M14 melanoma 102%

CC(=O)c1cc(C(=O)c2ccc3c(c2)Sc2ccccc2N3)c2cc(C)ccn12
inactive: NCI-H23 lung 16.5% | NCI-H226 lung 56.6% | NCI-H322M lung 35.1% | HOP-62 NSCLC 21.1% | HOP-92 NSCLC 42.6% | A549/ATCC NSCLC 14.5% | MALME-3M melanoma 68.2% | RXF 393 renal 49.3% | SF-268 CNS 22.1% | M14 melanoma 17.2%
active: NCI-H460 lung 1.02% | NCI-H522 lung -47.9% | 786-0 renal 9.68% | COLO 205 colon -62.2% | DU-145 prostate 0.638% | K-562 leukemia 5% | MDA-MB-231 breast 3.24% | SF-295 CNS -1.7% | SF-539 CNS -32.5%

O=C1C2=C(C(=O)c3c(O)ccc(O)c31)N(c1cccnc1)Cc1ccccc1O2
inactive: NCI-H226 lung 19.2% | NCI-H322M lung 23.9% | A549/ATCC NSCLC 31.6% | SF-295 CNS 37.9%
active: NCI-H23 lung -5.92% | HOP-62 NSCLC -3.72% | NCI-H460 lung 7.48% | HOP-92 NSCLC -89.9% | NCI-H522 lung -77.9% | 786-0 renal -86.7% | COLO 205 colon -60.9% | DU-145 prostate -96.6% | K-562 leukemia -9.44% | MALME-3M melanoma -80.5% | MDA-MB-231 breast -68.9% | RXF 393 renal -78.8% | SF-268 CNS 1.4% | SF-539 CNS -56.1% | M14 melanoma -78%

CN(C)C/C=C/C(=O)Nc1cc2c(Nc3ccc(F)c(Cl)c3F)ncnc2cc1OCCOC(F)F
inactive: NCI-H23 lung 26.6% | NCI-H226 lung 25.1% | HOP-62 NSCLC 20.6% | NCI-H460 lung 36.6% | A549/ATCC NSCLC 21.8% | COLO 205 colon 20.1% | DU-145 prostate 10.4% | MALME-3M melanoma 35.3% | SF-268 CNS 14.4% | SF-295 CNS 33.7% | M14 melanoma 41.5%
active: NCI-H322M lung 1.96% | HOP-92 NSCLC -53.7% | NCI-H522 lung -25.7% | 786-0 renal 0.67% | K-562 leukemia 5.47% | MDA-MB-231 breast -1.17% | RXF 393 renal -29.4% | SF-539 CNS 9.19%

COc1cccc2nc(Nc3ccc(NC(=O)c4ccc5ncccc5c4)cc3)ccc12
inactive: NCI-H23 lung 92.8% | NCI-H226 lung 97.5% | NCI-H322M lung 81.4% | HOP-62 NSCLC 91.9% | NCI-H460 lung 84.8% | HOP-92 NSCLC 111% | NCI-H522 lung 99.9% | A549/ATCC NSCLC 78.1% | 786-0 renal 42.7% | COLO 205 colon 103% | DU-145 prostate 89.6% | K-562 leukemia 60.1% | MALME-3M melanoma 70.2% | MDA-MB-231 breast 68.3% | RXF 393 renal 30% | SF-268 CNS 82.8% | SF-539 CNS 48.1% | M14 melanoma 92.6%
active: SF-295 CNS 6.41%

Cc1ccc2nc(-c3c(CCCO)noc3N)[nH]c(=O)c2c1
inactive: NCI-H23 lung 130% | NCI-H226 lung 99.9% | NCI-H322M lung 89.6% | HOP-62 NSCLC 103% | NCI-H460 lung 108% | HOP-92 NSCLC 65.7% | NCI-H522 lung 103% | A549/ATCC NSCLC 101% | 786-0 renal 98.6% | COLO 205 colon 121% | DU-145 prostate 117% | K-562 leukemia 68% | MALME-3M melanoma 96.6% | MDA-MB-231 breast 105% | RXF 393 renal 153% | SF-268 CNS 111% | SF-295 CNS 99.6% | SF-539 CNS 97.3% | M14 melanoma 107%

Cc1ccc2nc(SCn3nnc4ccccc4c3=O)[nH]c2c1
inactive: NCI-H23 lung 100% | NCI-H226 lung 110% | NCI-H322M lung 135% | HOP-62 NSCLC 88.9% | NCI-H460 lung 99.5% | HOP-92 NSCLC 82.8% | NCI-H522 lung 89.5% | A549/ATCC NSCLC 113% | 786-0 renal 107% | COLO 205 colon 75.9% | DU-145 prostate 96.5% | K-562 leukemia 74.4% | MALME-3M melanoma 323% | MDA-MB-231 breast 97.9% | RXF 393 renal 117% | SF-268 CNS 111% | SF-295 CNS 109% | SF-539 CNS 86.4% | M14 melanoma 102%

CCN(CC)CCSc1c2ccc(Cl)cc2nc2ccc(OC)cc12
inactive: NCI-H23 lung 87.1% | NCI-H226 lung 100% | NCI-H322M lung 105% | HOP-62 NSCLC 75.9% | NCI-H460 lung 102% | HOP-92 NSCLC 82.3% | A549/ATCC NSCLC 74% | 786-0 renal 67.6% | COLO 205 colon 26.8% | MALME-3M melanoma 101% | MDA-MB-231 breast 51.9% | RXF 393 renal 116% | SF-268 CNS 96.7% | SF-295 CNS 105% | SF-539 CNS 99.6% | M14 melanoma 79%
active: NCI-H522 lung -24.9% | DU-145 prostate -38% | K-562 leukemia 9.42%
